Experiments:
Conditions in all cases: concentration: 1 μM, replicates: in singlicate; n = 1
[1] = system: FYN
[2] = system: GAK
[3] = system: T1, GCN2(Kin.Dom.2,S808G)
T1 construct: gene EIF2AK4

[4] = system: GRK1
[5] = system: T2, GRK2
T2 construct: gene ADRBK1

[6] = system: T3, GRK3
T3 construct: gene ADRBK2

[7] = system: GRK4
[8] = system: GRK7
[9] = system: GSK3A
[10] = system: GSK3B
[11] = system: T4, HASPIN
T4 construct: gene GSG2

[12] = system: HCK
[13] = system: HIPK1
[14] = system: HIPK2
[15] = system: HIPK3
[16] = system: HIPK4
[17] = system: HPK1
[18] = system: HUNK
[19] = system: ICK
[20] = system: IGF1R
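Note: KINOMEscan kinase panel screen.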

SMILES | %Inh [1] [%] | %Inh [2] [%] | %Inh [3] [%] | %Inh [4] [%] | %Inh [5] [%] | %Inh [6] [%] | %Inh [7] [%] | %Inh [8] [%] | %Inh [9] [%] | %Inh [10] [%] | %Inh [11] [%] | %Inh [12] [%] | %Inh [13] [%] | %Inh [14] [%] | %Inh [15] [%] | %Inh [16] [%] | %Inh [17] [%] | %Inh [18] [%] | %Inh [19] [%] | %Inh [20] [%]
c1ccc(-c2n[nH]cc2Nc2ccnc3ccccc23)nc1 [GW694077] | 36 | 100 | 0 | 7 | 0 | 33 | 81 | 0 | 0 | 7 | 100 | 0 | 92.7 | 98.6 | 98.3 | 47 | 32 | 0 | 0 | 2
Cl.Cl.NCC(C(=O)Nc1cc(Br)c(-c2ccnc3[nH]ccc23)s1)c1ccccc1 (stereo not drawn) [GSK1269851] | 30 | 83 | 0 | 56 | 13 | 62 | 86 | 13 | 0 | 7 | 97.6 | 29 | 48 | 0 | 55 | 81 | 41 | 0 | 33 | 16
O=C(NC1CCN(c2ccnc(Nc3ccc(F)cc3)n2)C1)c1cc2ccccc2s1 (stereo not drawn) [GSK1379716] | 26 | 13 | 7 | 3 | 14 | 33 | 0 | 0 | 0 | 20 | 12 | 0 | 0 | 0 | 8 | 0 | 54 | 10 | 0 | 13
Cl.c1ccc(-c2ccc3c(Nc4ccc5[nH]ccc5c4)ccnc3c2)nc1 [GW440138] | 46 | 64 | 0 | 0 | 0 | 50 | 0 | 0 | 26 | 0 | 23 | 19 | 0 | 0 | 0 | 0 | 10 | 0 | 0 | 40
COc1cccc(C(=O)Nc2cccc(Oc3ccc4nc(NC(=O)C5CC5)cn4n3)c2)c1 | 84 | 33 | 22 | 17 | 0 | 0 | 0 | 0 | 8 | 10 | 0 | 98.1 | 37 | 0 | 0 | 15 | 42 | 12 | 0 | 0
CNC(=O)c1ccccc1Nc1nc(Nc2ccc(N3CCOCC3)cc2)ncc1Cl.Cl [GSK1576028] | 98.3 | 96.9 | 100 | 15 | 13 | 0 | 84 | 3 | 76 | 72 | 80 | 99.6 | 99.4 | 99.3 | 99 | 99.3 | 98.8 | 0 | 57 | 96.6
CN(c1ccc(NC(=O)Nc2cc(C(F)(F)F)ccc2F)cc1)c1ccnc(Nc2ccc(S(N)(=O)=O)cc2)n1 [GW809893] | 83 | 0 | 0 | 17 | 13 | 0 | 25 | 6 | 68 | 12 | 2 | 98.3 | 59 | 64 | 84 | 99.1 | 99.4 | 15 | 21 | 0
Cn1cc(-c2[nH]c3cc(NC(=O)[C@H](N)C4CCCCC4)cc4c3c2C=NNC4=O)cn1 | 89 | 99.8 | 99.3 | 11 | 96.9 | 100 | 97.1 | 40 | 0 | 2 | 52 | 96.9 | 88 | 80 | 80 | 89 | 65 | 0 | 0 | 0
COc1cc(Nc2nccc(N3CCC(NC(=O)c4cc5ccccc5s4)C3)n2)cc(OC)c1OC (stereo not drawn) [GSK1379760] | 8 | 27 | 4 | 0 | 0 | 17 | 19 | 0 | 0 | 4 | 19 | 0 | 9 | 0 | 0 | 9 | 90 | 0 | 0 | 13
